Screening results: PubChem, several laboratories
Vif inh: HIV Vif inhibition; inhibition, % at 7.49 µM; HEK293T cells, Vif self-association by quenched fluorescence, imaging, 24 h; 340,000 compounds, 0.35% hits; AID 602346; in the data active = inhibition above about 50%, passing the limit was not always enough; inconclusive = no clear call, values can overlap the other calls; inactive = below about 31%
Myeloid diff MLP: compounds promoting myeloid differentiation; ER-HoxA9 myeloid progenitors, lysozyme-GFP differentiation, flow cytometry; 360,000 compounds, 1% hits; calls only at 10 µM; AID 624256;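 active = normalized GFP-positive differentiation at or above the plate's own cutoff, the solvent-only control mean plus 3 SD; inconclusive = no clear call, values can overlap the other calls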;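 note: cells exposed to compound for four days before flow analysis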
ABCB6 inh MLPCN: human ABCB6 transporter inhibition; Q9NP58; fluorescence ratio to DMSO, % at 10 µM; K562-ABCB6 porphyrin accumulation, flow cytometry, 1 h; hits give low values; 360,000 compounds, 0.19% hits; AID 602162;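 active = fluorescence ratio to DMSO below 75%, the collection mean minus 3 SD; inconclusive = too few cells collected in the well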;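 note: signal is porphyrin accumulated inside mitochondria; 100% equals median channel fluorescence of DMSO control wells; lower ratio means ABCB6 inhibition with less porphyrin fluorescence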
Target sequence (Q9NP58 whole entry, looked up): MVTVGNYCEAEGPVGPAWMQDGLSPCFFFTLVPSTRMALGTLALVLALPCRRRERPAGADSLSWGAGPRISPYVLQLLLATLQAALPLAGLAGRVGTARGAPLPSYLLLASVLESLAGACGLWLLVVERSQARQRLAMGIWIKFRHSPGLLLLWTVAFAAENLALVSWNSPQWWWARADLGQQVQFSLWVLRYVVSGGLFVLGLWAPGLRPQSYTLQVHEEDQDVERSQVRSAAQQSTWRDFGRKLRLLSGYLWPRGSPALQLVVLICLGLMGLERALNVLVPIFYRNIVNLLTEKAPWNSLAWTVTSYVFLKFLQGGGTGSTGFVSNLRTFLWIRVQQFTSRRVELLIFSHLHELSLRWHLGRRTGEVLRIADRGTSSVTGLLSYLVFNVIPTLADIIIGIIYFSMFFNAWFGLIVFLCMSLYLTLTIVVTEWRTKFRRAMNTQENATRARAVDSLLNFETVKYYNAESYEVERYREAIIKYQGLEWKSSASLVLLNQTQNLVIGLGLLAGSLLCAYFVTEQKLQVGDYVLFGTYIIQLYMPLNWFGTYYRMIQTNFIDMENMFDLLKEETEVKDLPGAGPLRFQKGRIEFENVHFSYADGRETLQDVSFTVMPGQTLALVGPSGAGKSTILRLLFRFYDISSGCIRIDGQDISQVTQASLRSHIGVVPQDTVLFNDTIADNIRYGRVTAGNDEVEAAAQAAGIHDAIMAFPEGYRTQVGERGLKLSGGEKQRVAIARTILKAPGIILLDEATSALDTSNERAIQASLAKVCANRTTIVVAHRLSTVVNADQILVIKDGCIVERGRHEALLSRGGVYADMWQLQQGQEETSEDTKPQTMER
N-glyco inh: N-linked glycosylation inhibition | D54 ERlucT glycosylation luciferase reporter, 24 h; percent of 100 nM tunicamycin response | reporter increase, % at 12.5 µM | 360,000 compounds, 0.23% hits;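 active = mean luciferase reporter signal, scaled so untreated is 0 and the glycosylation-blocking control 100, at or above a set limit in every replicate; inconclusive = mean reaches the limit but not every replicate does; inactive = mean below the limit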;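 note: luciferase carries N-glycosylation sites so blocking glycosylation raises the light; 0% = median of neutral control wells and 100% = median of 100 nM tunicamycin wells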
RAD54 branch: inhibitors of human RAD54 branch migration. inhibition, % at 10.4 µM. RAD54 Holliday junction branch migration, FAM/BHQ fluorescence. 360,000 compounds, 0.14% hits;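 active = mean normalized replicate activity at least 40 and at least half of replicates scoring 40 or more; inconclusive = only one of the two criteria met; inactive = mean below 40 and under half of replicates reaching 40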;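 note: 0% = median of neutral control wells and 100% = median of positive control wells; inhibitors cause a drop in the FAM fluorescence signal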
Numbers without * were called inactive; i = inactive; ? = inconclusive; . = not tested or not shown; + = active, no number; ! = not active in a repeat. Only some compounds are listed: those with a hit (about 1.6% of all), similar ones and a draw of the others.

SMILES	Vif inh	Myeloid diff MLP	ABCB6 inh MLPCN	N-glyco inh	RAD54 branch
COc1cc2c(cc1O)CC[n+]1cc3c(OC)c(OC)ccc3cc1-2	-4	i	98	3	76*
C#CCOCCOCCOCCNc1nc(N2CCN(C(=O)[C@H]([C@@H](C)O)n3cc(CCCCN)nn3)CC2)nc(N2CCN(C(=O)[C@H]([C@@H](C)CC)n3cc(CCCCN)nn3)CC2)n1	.	i	97	-3	-20
COc1ccc(S(=O)(=O)N(C)C[C@@H]2Oc3ccc(NC(=O)Nc4ccc5c(c4)OCO5)cc3C(=O)N([C@H](C)CO)C[C@@H]2C)cc1	.	.	.	.	1
CCN1CCSc2ccc(C(=O)NCc3ccccc3F)cc21	5	+	99	0	-7
COc1ccc(OC)c2sc(N(CCN(C)C)C(=O)/C=C/c3cccs3)nc12	1	?	93	-10	90*
COc1ccccc1NS(=O)(=O)c1ccc(C(=O)NCCCN2CCOCC2)cc1	89*	i	95	-1	-6
C=CCn1c(COc2ccc(F)cc2)nnc1SCC(=O)NC1CCS(=O)(=O)C1 (stereo unspecified)	-1	i	71*	3	.
CC(=O)N1CCN(c2ccc(N)cc2)CC1	-5	i	97	2	7
CCn1cc(C(=O)N2CCN(c3cccc(C)c3C)CC2)c(=O)c2ccc(C)nc21	0	i	95	3	-1
O=C(C[C@H]1CC[C@H]2[C@@H](COC[C@H](O)CN2CCC(F)(F)F)O1)NCc1ccc(Oc2ccccc2)cc1	.	.	.	.	8
Cc1ccc(N2CCN(C(=O)c3[nH]c(C(F)(F)F)nc3-c3ccccc3)CC2)cc1	6	i	92	-1	5
O=C(C[C@H]1CC[C@H]2[C@@H](COC[C@@H](O)CN2S(=O)(=O)c2ccc(F)cc2)O1)NCc1ccc(Cl)c(Cl)c1	.	.	.	.	-4
CCCN1CCc2c(sc(NC(=O)c3ccc(S(=O)(=O)N4CCCC4)cc3)c2C(N)=O)C1	.	+	111	-5	-42
COc1ccc(C2c3ccc(O)cc3Oc3ncn4nc(-c5cccnc5)nc4c32)cc1OC (stereo unspecified)	3	+	99	-1	.
Cc1ccc(S(=O)(=O)Nc2ccc3c(c2)C(=O)N([C@H](C)CO)C[C@@H](C)[C@@H](CN(C)C(=O)C2CCCCC2)OCCCC[C@H](C)O3)cc1	.	.	.	.	-2
COc1ccc2[nH]cc(C=O)c2c1	7	i	99	1	-12
COc1cc(C)c(S(=O)(=O)NCc2ccc3c(c2)OCO3)cc1C	3	i	71*	1	6
CC1(C(=O)NS(=O)(=O)c2ccc(F)cc2F)CCN1C(=O)Cc1cc(F)ccc1F (stereo unspecified)	-5	i	86	2	-1
CCOC(=O)/C(=C\c1cccnc1)C(=O)c1cc(C(C)=O)c(Nc2ccccc2)s1	-9	?	89	-20	-5
O=C(C[C@@H]1C=C[C@H](NC(=O)Nc2cc(F)ccc2F)[C@@H](CO)O1)NCc1ccccn1	.	.	.	.	10
N#Cc1ccccc1NC(=O)CN1CCOCC1	-6	i	99	2	-3
CO[C@@H]1CN(C)C(=O)c2cc(NC(=O)C3CC3)ccc2OC[C@H](C)N(C(C)=O)C[C@H]1C	.	.	.	.	-4
CC1=CC(C)(C)N(C(=O)CN2C(=O)c3ccccc3C2=O)c2ccc(C)cc21	.	i	104	-1	2
COc1ccc(N=Nc2ccc(O)c3ncccc23)cc1	3	?	94	-11	7
CCOC(=O)C1CCN(Cc2cc(Cl)c3ccccc3c2O)CC1	7	i	100	44*	7
SMILES	Vif inh	Myeloid diff MLP	ABCB6 inh MLPCN	N-glyco inh	RAD54 branch
O=c1cc(-c2ccc(O)c(O)c2)oc2c1ccc1ccccc12	-4	i	91	5	14
Cc1[nH]c2ccccc2c1/C=N/Nc1nc(Nc2ccccc2)nc(N2CCOCC2)n1	-2	+	98	-8	2
CN(Cc1cnc2nc(N)nc(N)c2n1)c1ccc(C(=O)N[C@@H](CCC(=O)O)C(=O)O)cc1	-3	+!	103	-9	-13
CCOC(=O)C1(Cc2cccc(F)c2)CCN(C(=O)C2CCCO2)CC1 (stereo unspecified)	51*	i	104	2	-2
Cc1cccc2nc3ccccc3cc12	0	i	92	4	1
CCOc1ccc(C(C)=O)cc1COC(=O)c1cc([N+](=O)[O-])ccc1N1CCOCC1	71*	i	86	5	-2
CC(=O)c1cccc(NC(=O)NC2CC3CCCC(C2)N3CC(C)C)c1 (stereo unspecified)	54*	i	98	3	-1
C[C@@H]1CCCCO[C@@H](CN(C)C(=O)CCCN(C)C)[C@H](C)CN([C@@H](C)CO)C(=O)c2cc(NC(=O)c3ccncc3)ccc2O1	.	.	.	.	4
c1ccc2c(c1)C1=NCCN1c1ccccc1-2	-7	?	103	78*	.
COc1ccc(-c2ccc3c(c2)S(=O)(=O)c2cccc(C(=O)N4CCN(C5CCCCC5)CC4)c2C3=O)cc1OC	-2	+	295	1	-1
Cc1ccccc1OCc1nc2ccccc2c(=O)n1/N=C/c1cn[nH]c1-c1ccc(Br)cc1	.	i	95	-3	.
Cc1cc(N/N=C/c2ccc(O)cc2)c2cccc(C)c2n1	-3	i	98	25	118*
O=C(O)CCCCCN1C(=O)/C(=C/c2ccncc2)SC1=S	0	i	99	0	-12
O=C(CCl)Nc1cccc(S(=O)(=O)NC2=NCCC2)c1	3	i	99	60*	.
COc1ccc(-c2nn(-c3ccccc3)cc2/C=N/Nc2ccc3ccccc3n2)cc1OC	.	i	100	-7	.
CC(C)NC(=O)N(C)C[C@H]1Oc2c(NC(=O)Nc3cccc4ccccc34)cccc2C(=O)N([C@H](C)CO)C[C@H]1C	.	.	.	.	1
C#CCOCCOCCOCCNc1nc(N2CCN(C(=O)[C@H]([C@@H](C)O)n3cc(CCCCN)nn3)CC2)nc(N2CCN(C(=O)[C@H](CCCCN)n3cc(CCCC)nn3)CC2)n1	0	+	99	-1	-42
CCN(CC)C(=O)Cn1c(C)c(/C=C/c2cc[n+](C)cc2)c2ccccc21	.	+	292	-1	-283
C[C@@H]1CN([C@H](C)CO)C(=O)c2cc(NC(=O)CCCN(C)C)ccc2O[C@@H](C)CCCCO[C@H]1CN(C)S(=O)(=O)c1ccccc1	.	.	.	.	-1
CCCCn1c(NC(=O)c2ccco2)c(S(=O)(=O)c2ccc(C)cc2)c2nc3ccccc3nc21	-3	+	111	-1	.
Cc1ccc(NC(=O)c2cc(S(=O)(=O)N3CCCCC3)ccc2N2CCOCC2)cc1S(=O)(=O)N(C)C	52*	i	95	-4	-2
Cc1cc(NC(=O)C(C)SCC(=O)Nc2nnc(CC(C)C)s2)no1 (stereo unspecified)	3	.	93	4	-2
CCNC(=S)Nc1ccc(N2CCCCC2)cc1	-13	i	99	1	.
O=c1c2ccccc2nc(COc2ccccc2)n1/N=C/c1cn[nH]c1-c1ccccc1	-15	+	102	-4	-6
CN(Cc1nc2ccccc2n1C)S(=O)(=O)c1ccc(Cl)cc1	50*	i	86	0	2
COc1cc(NC(=S)N2CCN(C(c3ccccc3)c3ccccc3)CC2)cc(OC)c1	-22	+	84	-2	-3
